SARS PLP yeast = blocks SARS-CoV papain-like protease in a yeast assay | S. cerevisiae expressing SARS-CoV PLpro, growth rescue | Potency, µM (titrated, usually from 32.9 µM), inactives show top-dose activity, positive = growth rescue, hits mostly activators | 0.19% of 330,000 active | AID 485353; calls by dose curve; also: potency is read from the fitted curve at half-maximal effect; 0% is about no effect; nearly all actives have a fitted effect of over 55% in size
Pf growth 48h = inhibits P. falciparum growth in the first generation, 48 h. P. falciparum luciferase growth in erythrocytes, 48 h. Potency, µM (series often up to 28.7 µM), inactives show top-dose activity change, negative = inhibition, actives largely listed as inhibitors. 5.9% of 310,000 active. AID 504832; also: potency is read from the fitted curve at half-maximal effect; % is scaled to controls: 0 for no effect and ±100 for the full control effect
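In quantitative HTS format, infected erythrocytes bearing luciferase-reporter parasites were treated for a single generation at 37 C. Luminescence after adding detection reagent served as the growth measure.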
Sm TGR inh = blocks Schistosoma mansoni thioredoxin glutathione reductase; Q962Y6; purified TGR, DTNB reduction, TNB absorbance 405 nm; Potency, µM (series often up to 114 µM), for the others: top-dose activity change, negative = inhibition, actives largely listed as inhibitors; 3% of 360,000 active; also: potency is read from the fitted curve at half-maximal effect; % is scaled to controls: 0 for no effect and ±100 for the full control effect; nearly all actives have a fitted effect of over 60% in size
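First, TGR (20 nM dispensed) and NADPH were mixed with compound. Second, a 15 min room-temperature incubation followed. Third, further NADPH and then DTNB were added to start the reaction. Finally, TNB absorbance was monitored kinetically.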
HCV inh = inhibitors of hepatitis C virus infection. Huh7.5.1 HCVcc-Cre infection, luciferase reporter, 44 h. Potency, µM (doses to about 41.8 µM), for inactives: at the highest dose activity change, negative = inhibition, most hits filed as inhibitors. 3.4% of 340,000 active. AID 651820; also: potency is read from the fitted curve at half-maximal effect; % is scaled to controls: 0 for no effect and ±100 for the full control effect
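Luciferase read-out (15 sec integration) after a 15 min room-temperature substrate step quantifies HCVcc-Cre infection. Cells, 1,000 per well, had compound added 4 h post-plating, then virus at ~0.5 moi, and were cultured 44 h.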
Pf growth 96h = P. falciparum growth inhibition at 96 hour, primary screen for plastid delayed-death inhibitors. P. falciparum luciferase reporter growth, 96 h. Potency, µM (top dose mostly 28.7 µM), without a hit: at the top dose activity change, negative = inhibition, hits mostly inhibitors. 6.9% of 320,000 active. AID 504834; also: potency is read from the fitted curve at half-maximal effect; % is scaled to controls: 0 for no effect and ±100 for the full control effect
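Cell-based qHTS: luciferase-tagged P. falciparum in erythrocytes (2% hematocrit, 0.05% parasitemia final) incubated with compounds for 96 hours, 37 C, 5% CO2; luciferase detection reagent then added and luminescence measured.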
HCMV inh = blocks human cytomegalovirus replication. HFF cells, HCMV-luciferase reporter, 72 h; stronger effect = lower value. activity change, negative = inhibition, % at 57.5 µM. 4.5% of 410,000 active. AID 1259415; in the data active = activity change below about -60%; inconclusive = no clear call, values can overlap the other calls; inactive = above about -39%; also: % is scaled to controls: 0 for no effect and ±100 for the full control effect
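Compounds were evaluated in HFFs infected with an HCMV luciferase reporter virus (MOI 1 PFU/cell). Luciferase in lysates collected 72 h post infection served as the replication measure.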
* = called active by the depositor; ? = inconclusive; · = no result shown; [ ] = another dose, or the depositor's remark. Only some compounds are listed: those with a hit (about 15% of all), similar ones and a draw of the others. Unless noted, calls follow the shape of the dose curve; as a rule, active = well fitted curve in the direction sought with a large enough effect; inconclusive = small, poorly fitted or top-dose-only effect, or another doubt; inactive = no such curve, though single readings can be large; an effect the other way counts as inactive or inconclusive.

SMILES	SARS PLP yeast	Pf growth 48h	Sm TGR inh	HCV inh	Pf growth 96h	HCMV inh
FC(F)(F)c1ccccc1NC1=NCCCS1	1%	10%	-3%	3%	0%	-63*
COc1ccc2nc3cc(Cl)ccc3c(Nc3cc(CN4CCCC4)c(O)c(CN4CCCC4)c3)c2n1	-16%	0.052µM*	0%	·	?	-100*
COc1ccc2c(c1)[nH]c1c(=O)n(CCCn3ccnc3)cnc12	-1%	17%	-14%	0%	·	24
CC(C)OC(=O)c1c(NC(=O)Cn2cnc([N+](=O)[O-])n2)sc2c1CCCC2	-1%	?	-20%	?	7.4µM*	96
C[C@H](CO)N1C[C@H](C)[C@@H](CN(C)Cc2ccc(Cl)c(Cl)c2)Oc2c(NC(=O)C3CC3)cccc2C1=O	-1%	·	·	?	·	-10
Clc1ccc(CSC(Cn2ccnc2)c2ccc(Cl)cc2Cl)cc1 (configuration not stated)	-60%	2.1µM*	2%	6%[8.37 µM]	2.9µM*	?
C=CCSc1cc(C)nc2c(-c3ccccc3)cnn12	-2%	286%	-13%	?	-46%	195
Cc1cc[n+](CC(=O)Nc2cc(C(F)(F)F)ccc2Cl)cc1	4%	?	4%	25%	?	28
Cc1ccc(Cc2c(-c3ccccc3)nc3cc(C)c(Br)c(C)n23)cc1	·	·	·	·	·	19
COc1ccc(Cn2c(N)c(C(=O)NCc3ccco3)c3nc4ccccc4nc32)cc1OC	-5%	?	35µM*	7.1µM*	3.7µM*	10
O=C(c1ccco1)N1CCN(CCCCOc2cccc3ccccc23)CC1	1%	?	-15%	-29%	?	4
CCc1ccc(-c2nc(CN3CCCC(C(=O)NCc4ccc(C)cc4)C3)c(C)o2)cc1 (configuration not stated)	·	·	4%	·	·	12
Nc1nc(-c2ccco2)c(-c2ccco2)s1	-5%	?	20µM*	?	?	-26
CC(C)CC(=O)NC(c1cccs1)c1ccc2cccnc2c1O (configuration not stated)	-1%	?	3%	2.8µM*	404%	·
NC(=S)N/N=C/c1ccc(-c2cc(Cl)ccc2Cl)o1	-23%	·	-35%	?	4.7µM*	-24
Cc1ccc(SCC(=O)NC2CCS(=O)(=O)C2)cc1 (configuration not stated)	0%	40%	-28%	-3%	42%	-65*
Clc1ccc(-c2nnc(-c3ccc(Br)cc3)c(N3CCSCC3)n2)cc1	1%	?	9%	-16%	4%	-28
CC(=O)NC(Cc1ccc(O)cc1)C(=O)O (configuration not stated)	·	·	·	·	·	12
COc1ccccc1-c1ccc(/C=C2/C=C(CC(C)C)OC2=O)o1	-2%	-1%	35µM*	-9%	-22%	-7
COc1cccc(=O)c2c(C)n(C)c(C)c12	0%	6%	?	?	377%	-8
O=C(Nc1ccc2nc(SCC(=O)N3CCOCC3)sc2c1)c1ccccc1Cl	·	·	-8%	·	·	-83*
COC(=O)c1c(C)[nH]c(C(=O)OCC(=O)c2c(N)n(CC(C)C)c(=O)n(C)c2=O)c1C	-3%	·	·	4µM*	·	-27
CCCOc1ccc(C(=O)Nc2cc3c(cc2N2CCOCC2)n(C)c(=O)n3C)cc1	·	·	0%	·	·	-6
COc1ccc(N2CCN(CCCN)CC2)cc1	·	·	·	10µM*	·	19
Cc1c(-c2ccccc2)c(-c2ccc(OCCN(C)C)cc2)n2ccccc12	·	·	·	?	·	-74*
SMILES	SARS PLP yeast	Pf growth 48h	Sm TGR inh	HCV inh	Pf growth 96h	HCMV inh
CCc1c(C)nc(N)nc1N1N=C1SCC(=O)OC	0%	3%	11%	18%	?	-61*
COCC(=O)Nc1ccc(C(=O)Nc2ccccc2Cl)cc1	-2%	76%	6%	·	193%	·
CC(=O)Nc1ccc(/C(C)=N/Nc2nc(Nc3cccc4ccccc34)nc(N3CCOCC3)n2)cc1	8%	13µM*	3%	?	?	-62*
COc1ccc(-c2csc(C(C)(O)c3ccc(F)c(F)c3)n2)cc1 (configuration not stated)	·	·	·	·	·	-63*
CN1CCC(N(C)S(=O)(=O)c2ccc(NC(=O)COc3ccc(Cl)cc3)cc2)CC1	0%	8.3µM*	6%	13µM*	4.1µM*	-34
CCC(C)NC(=O)CCc1nc2ccccc2n1-c1ccccc1 (configuration not stated)	-24%	-10%	5%	-18%	29%	?
CC1(C)CC2(CC(c3ccccc3)c3ccc(O)cc3O2)NC(=S)N1 (configuration not stated)	0%	-10%	2%	?	?	-25
COc1ccc(C2=NO[C@@H]3C(=O)N(c4ccc(C)cc4C)C(=O)[C@H]23)cc1OC	-13%	-6%	11µM*	0%	13%[5.75 µM]	-28
C/C=C(\C)C(=O)NCCN1C2=NC[C@H](Cc3ccccc3)N2C[C@H]1Cc1ccc(O)cc1	1%	-21%	?	4%	3.7µM*	·
CS(=O)(=O)N1N=C(c2ccco2)CC1c1ccccc1Cl (configuration not stated)	-1%	-19%	40µM*	5%	-7%	0
CC(C)(C)C(=O)NC1CCN(C(=O)N2CCCC2)CC1	9%	6%	0%	2%	?	31
COc1ccc(Cn2c(-c3ccco3)nc3oc4cc(OC)ccc4c(=O)c3c2=O)cc1	-2%	?	?	?	?	-2
N#Cc1c(-c2ccccc2)ccn(Cc2ccccc2Cl)c1=O	-2%	?	0%	-7%	15µM*	-2
Cc1ccc(Nc2nc3ccccc3c3nnc(C)n23)c(C)c1	·	·	2%	·	·	0
CCOC(=O)c1c(C)nc2sc(C(=O)Nc3ccc(OC)cc3)c(N)c2c1-c1ccc(OC)cc1	-4%	·	7%	3.5µM*	2.3µM*	?
COc1ccc(C(C)=O)cc1COC(=O)c1ccc(OCc2c(C)noc2C)cc1	-3%	?	0%	?	8.3µM*	20
CCN1C(=O)[C@H]2[C@@H](c3ccc(-c4ccc(Cl)c(Cl)c4)c(OC)c3)N[C@@](C)(C(=O)OC)[C@H]2C1=O	0%	2.1µM*	40µM*	-18%	0.93µM*	-10
COc1ccc(C2/C(=C(\O)c3ccc4c(c3)OCCO4)C(=O)C(=O)N2c2nc(C)c(C(C)=O)s2)cc1 (configuration not stated)	3%	-5%	-24%	-2%	?	0
COC(=O)c1c(N2C(=O)CC(Sc3ncccc3C(=O)O)C2=O)sc(C)c1C (configuration not stated)	2%	27%	20µM*	27%	-18%	-3
O=C(CSc1nnc(-c2ccc(F)cc2)c2ccccc12)Nc1ccccc1Cl	-13%	?	-7%	-5%	?	16
COc1ccc(/C(=N/O)C(C)(C)NO)cc1	5%	·	-9%	15%	8.3µM*	22
CC(C)Oc1cccc(C(=O)C2CCCN(Cc3cnc(N4CCOCC4)s3)C2)c1 (configuration not stated)	0%	?	-14%[57.1 µM]	?	31%	-72*
Cc1cccc(N2CCN(C(=O)c3ccc4c(c3)NC(=O)C(CSCc3cccc(F)c3)N4)CC2C)c1 (configuration not stated)	29%	-8%	0%	-18%	49%	-83*

Screening data as filed in PubChem.
